Records with an inconclusive call do not appear. The source made the active and inactive calls. Rule for the calls, unless noted: active = hit-call score of the fitted dose curve at least 0.9, where 1 is the maximum; inactive = score below 0.9.
What was measured:
[1] = read-out: Monocyte Chemoattractant Protein-1 (MCP1), CCL2 (gene 6347); test: BSK_LPS_MCP1: BioMAP Diversity Plus: LPS Assay for Monocyte Chemoattractant Protein-1 (MCP1) Biomarker Activity (AID 2283081); conditions: primary human HUVEC with PBMC; actives raise or lower the signal;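 for AC50: secreted MCP-1 protein quantified by ELISA in culture supernatant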
Summary of the method: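 Values derive from bidirectional fitting against DMSO of ELISA-measured MCP-1 in a human primary endothelial and mononuclear cell co-culture, 24 h after chemical addition under LPS activation.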

[2] = BSK_LPS_PGE2: BioMAP Diversity Plus: LPS Assay for Prostaglandin E2 (PGE2) Biomarker Activity (AID 2283082); conditions: primary human HUVEC with PBMC; actives raise or lower the signal;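 for AC50: secreted prostaglandin E2 measured by ELISA in LPS-stimulated co-culture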
Summary of the method: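 Endpoint derived from bidirectional curve fitting versus DMSO of ELISA-measured PGE2 in LPS-stimulated human primary vascular co-culture (HUVEC with PBMC) harvested at 24 h.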

[3] = read-out: Macrophage colony-stimulating factor (MCSF), CSF1 (gene 1435); test: BSK_LPS_MCSF: BioMAP Diversity Plus: LPS Assay for Macrophage colony-stimulating factor (MCSF) Biomarker Activity (AID 2283083); conditions: primary human HUVEC with PBMC; actives raise or lower the signal
Summary of the method: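 Bidirectional fit versus DMSO of ELISA-measured M-CSF in co-cultured human umbilical vein endothelial cells and PBMC, sampled 24 h after dosing.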

[4] = read-out: Tissue Factor, F3 (gene 2152); test: BSK_LPS_TissueFactor: BioMAP Diversity Plus: LPS Assay for Tissue Factor Biomarker Activity (AID 2283084); conditions: primary human HUVEC with PBMC; actives raise or lower the signal
Summary of the method: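 Read-out: CD142 ELISA, 24 h. System: LPS-driven human endothelial/PBMC co-culture. Analysis: up- or down-signal fitted against DMSO.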

[5] = read-out: Tumor necrosis factor (Homo sapiens) (UniProt P01375); test: BSK_LPS_TNFa: BioMAP Diversity Plus: LPS Assay for Tumour Necrosis Factor alpha (TNFa) Biomarker Activity (AID 2283085); conditions: primary human HUVEC with PBMC; actives raise or lower the signal
Summary of the method: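 Primary human vascular co-culture of HUVEC and PBMC; TNFa ELISA 24 h after treatment, analysed as increase or decrease relative to DMSO control.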

[6] = read-out: Vascular cell adhesion molecule 1 (VCAM1), VCAM1 (gene 7412); test: BSK_LPS_VCAM1: BioMAP Diversity Plus: LPS Assay for Vascular cell adhesion molecule 1 (VCAM1) Biomarker Activity (AID 2283086); conditions: primary human HUVEC with PBMC; actives raise or lower the signal
Summary of the method: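 Primary human vascular co-culture (umbilical vein endothelium plus PBMC) stimulated with LPS received chemical; 24 h later VCAM-1 was read by ELISA. Overt cytotoxicity was assessed by sulforhodamine B staining of parallel cultures at the same time point.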

CD40, CD40 (gene 958) = test: BSK_SAg_CD40: BioMAP Diversity Plus: SAg Assay for CD40 Biomarker Activity (AID 2283088); conditions: primary human HUVEC with PBMC; actives raise or lower the signal
Summary of the method: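 Endpoint derived by fitting increases or decreases versus DMSO controls. CD40 is detected by fluorescence ELISA in a human vascular co-culture of endothelium and PBMC at 24 h.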

CD69, CD69 (gene 969) = test: BSK_SAg_CD69: BioMAP Diversity Plus: SAg Assay for CD69 Biomarker Activity (AID 2283089); conditions: primary human HUVEC with PBMC; actives raise or lower the signal;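 for AC50: cell surface CD69 protein quantified by ELISA with fluorescence detection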
Summary of the method: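 Values derive from bidirectional fitting relative to DMSO vehicle. Cells: umbilical vein endothelium plus peripheral blood mononuclear cells, treated 24 h before fluorescent ELISA for CD69.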

[7] = read-out: Monocyte Chemoattractant Protein-1 (MCP1), CCL2 (gene 6347); test: BSK_SAg_MCP1: BioMAP Diversity Plus: SAg Assay for Monocyte Chemoattractant Protein-1 (MCP1) Biomarker Activity (AID 2283090); conditions: primary human HUVEC with PBMC; actives raise or lower the signal
Summary of the method: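 MCP-1 levels in the endothelial–PBMC SAg co-culture were quantified by ELISA at 24 h post-dosing; both increases and decreases versus DMSO scored. Cytotoxicity monitored by SRB total protein in parallel cultures.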

[8] = read-out: E-selectin (Homo sapiens) (UniProt P16581); test: BSK_SAg_Eselectin: BioMAP Diversity Plus: SAg Assay for Eselectin Biomarker Activity (AID 2283091); conditions: primary human HUVEC with PBMC; actives raise or lower the signal
Summary of the method: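 Endpoint values derive from bidirectional fitting relative to DMSO, using ELISA-measured E-selectin in a human vascular co-culture (umbilical vein endothelium plus PBMC) sampled 24 h after dosing.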

[9] = read-out: Monokine induced gamma interferon (MIG), CXCL9 (gene 4283); test: BSK_SAg_MIG: BioMAP Diversity Plus: SAg Assay for Monokine induced gamma interferon (MIG) Biomarker Activity (AID 2283092); conditions: primary human HUVEC with PBMC; actives raise or lower the signal
Summary of the method: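 Values reflect bidirectional fitting of ELISA-measured MIG against DMSO vehicle, taken 24 h after dosing of a co-culture of human umbilical vein endothelial cells and peripheral blood mononuclear cells.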

[10] = BSK_SAg_PBMCCytotoxicity: PBMC Cytotoxicity Assessment in the BioMAP Diversity Plus: SAg Assay (AID 2283093); conditions: primary human HUVEC with PBMC;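 note: PBMC viability measured as Alamar Blue reduction fluorescence at 546/580 nm; fitted both ways against DMSO so a hit may be loss or gain of signal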
Summary of the method: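 Human umbilical vein endothelial cells co-cultured with PBMC; PBMC (75,000/well) pre-treated with compound 1 h, then activated with SEB and TSST-1 (20 ng/mL final each) for 90 h. Alamar Blue added 6 h, fluorescence 546/580 nm; bidirectional fit versus DMSO.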

[11] = read-out: Interleukin-8 (IL8), CXCL8 (gene 3576); test: BSK_SAg_IL8: BioMAP Diversity Plus: SAg Assay for Interleukin-8 (IL8) Biomarker Activity (AID 2283094); conditions: primary human HUVEC with PBMC; actives raise or lower the signal
Summary of the method: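 In this co-culture of human umbilical vein endothelium with peripheral blood mononuclear cells, IL-8 is assayed by ELISA at 24 h. DMSO serves as baseline for bidirectional curve fitting.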

[12] = BSK_SAg_Proliferation: Cell Proliferation Assessment in the BioMAP Diversity Plus: SAg Assay (AID 2283095); conditions: primary human HUVEC with PBMC;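 note: relative cell number as total protein by SRB absorbance in sub-confluent culture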
Summary of the method: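 Readout is SRB-stained protein (560 nm) in a primary human HUVEC and PBMC co-culture; sub-confluent cultures are read at 96 h. Activity is fitted bidirectionally using DMSO as baseline.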

[13] = BSK_SAg_SRB: Viability Assessment in the BioMAP Diversity Plus: SAg Assay (AID 2283096); conditions: primary human HUVEC with PBMC;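 note: cells read one day after compound addition; hits may be either gain or loss of signal compared with DMSO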
Summary of the method: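 Endothelial/PBMC primary human co-culture; compound 24 h; fix 10% TCA, stain 0.1% SRB, A560; protein content as cytotoxicity proxy; bidirectional curve fit, DMSO = baseline.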

[14] = target: human CYP2A6, CYP2A6 (gene 1548) (UniProt P11509); test: NVS_ADME_hCYP2A6: NovaScreen (NVS) CYP450-related Enzyme Activity (ADME) Assay for human CYP2A6 (AID 2283099; active = hit-call score of the fitted dose curve at least 0.9, where 1 is the maximum)
Summary of the method: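 Loss of fluorescence signal relative to acetonitrile vehicle reported CYP2A6 inhibition in a cell-free system using insect-cell-derived enzyme. Readings were taken at 0.5 h; top concentration in follow-up dose series was 20 uM.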

[15] = target: human CYP2B6, CYP2B6 (gene 1555) (UniProt P20813); test: NVS_ADME_hCYP2B6: NovaScreen (NVS) CYP450-related Enzyme Activity (ADME) Assay for human CYP2B6 (AID 2283101; active = hit-call score of the fitted dose curve at least 0.9, where 1 is the maximum)
Summary of the method: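 Compounds were first screened in duplicate at 10 uM against recombinant enzyme, with the fluorescent product measured after 1 hour. Active compounds were retested over a concentration series. Loss of fluorescence versus acetonitrile control was scored as reduced enzyme activity.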

CD38, CD38 (gene 952) = test: BSK_SAg_CD38: BioMAP Diversity Plus: SAg Assay for CD38 Biomarker Activity (AID 2283087); conditions: primary human HUVEC with PBMC; actives raise or lower the signal
Summary of the method: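 Fluorescence ELISA of cell-surface CD38 served as the read-out, with either increase or decrease fitted against DMSO controls. Cells were a human umbilical vein endothelium plus PBMC co-culture under SEB/TSST-1 stimulation, measured 24 h after dosing.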

Measured: AC50

Chain of Tumor necrosis factor (Homo sapiens) (P01375 whole entry, looked up): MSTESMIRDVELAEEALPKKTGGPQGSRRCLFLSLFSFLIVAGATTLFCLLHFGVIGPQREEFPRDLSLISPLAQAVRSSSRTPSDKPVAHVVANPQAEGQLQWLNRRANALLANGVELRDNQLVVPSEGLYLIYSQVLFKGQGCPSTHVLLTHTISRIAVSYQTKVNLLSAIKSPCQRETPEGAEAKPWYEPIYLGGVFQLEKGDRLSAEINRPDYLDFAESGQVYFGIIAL
Chain of E-selectin (Homo sapiens) (P16581 whole entry, looked up): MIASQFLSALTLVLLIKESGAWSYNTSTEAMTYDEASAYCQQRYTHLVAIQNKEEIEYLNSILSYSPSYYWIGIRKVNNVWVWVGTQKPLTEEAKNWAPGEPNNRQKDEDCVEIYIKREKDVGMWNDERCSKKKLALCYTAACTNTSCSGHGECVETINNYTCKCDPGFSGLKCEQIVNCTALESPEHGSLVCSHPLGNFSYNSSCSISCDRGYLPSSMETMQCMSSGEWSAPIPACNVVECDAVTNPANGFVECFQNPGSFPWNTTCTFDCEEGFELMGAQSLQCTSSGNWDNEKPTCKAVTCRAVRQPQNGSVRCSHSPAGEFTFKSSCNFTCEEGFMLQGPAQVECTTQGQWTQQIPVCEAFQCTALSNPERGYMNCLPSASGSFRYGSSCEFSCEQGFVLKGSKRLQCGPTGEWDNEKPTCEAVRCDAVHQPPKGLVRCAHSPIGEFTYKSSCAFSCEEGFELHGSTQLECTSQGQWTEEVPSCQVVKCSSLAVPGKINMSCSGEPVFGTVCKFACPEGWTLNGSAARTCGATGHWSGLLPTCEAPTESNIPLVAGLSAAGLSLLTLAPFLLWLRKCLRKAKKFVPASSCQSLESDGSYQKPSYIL
Chain of human CYP2A6, CYP2A6 (gene 1548) (P11509 whole entry, looked up): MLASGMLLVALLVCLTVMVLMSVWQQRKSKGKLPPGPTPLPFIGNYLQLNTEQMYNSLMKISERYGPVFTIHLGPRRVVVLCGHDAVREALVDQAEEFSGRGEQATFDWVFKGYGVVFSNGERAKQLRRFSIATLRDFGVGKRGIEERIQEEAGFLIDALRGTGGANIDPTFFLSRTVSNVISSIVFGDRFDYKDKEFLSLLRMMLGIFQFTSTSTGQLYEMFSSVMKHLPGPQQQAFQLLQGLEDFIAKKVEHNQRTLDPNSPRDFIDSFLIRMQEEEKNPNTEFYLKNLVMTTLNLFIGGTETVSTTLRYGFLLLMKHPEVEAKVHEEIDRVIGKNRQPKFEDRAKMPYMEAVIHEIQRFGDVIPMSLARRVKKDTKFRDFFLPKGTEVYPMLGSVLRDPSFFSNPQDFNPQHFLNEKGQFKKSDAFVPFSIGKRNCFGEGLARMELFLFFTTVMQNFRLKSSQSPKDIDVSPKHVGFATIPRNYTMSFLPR
Chain of human CYP2B6, CYP2B6 (gene 1555) (P20813 whole entry, looked up): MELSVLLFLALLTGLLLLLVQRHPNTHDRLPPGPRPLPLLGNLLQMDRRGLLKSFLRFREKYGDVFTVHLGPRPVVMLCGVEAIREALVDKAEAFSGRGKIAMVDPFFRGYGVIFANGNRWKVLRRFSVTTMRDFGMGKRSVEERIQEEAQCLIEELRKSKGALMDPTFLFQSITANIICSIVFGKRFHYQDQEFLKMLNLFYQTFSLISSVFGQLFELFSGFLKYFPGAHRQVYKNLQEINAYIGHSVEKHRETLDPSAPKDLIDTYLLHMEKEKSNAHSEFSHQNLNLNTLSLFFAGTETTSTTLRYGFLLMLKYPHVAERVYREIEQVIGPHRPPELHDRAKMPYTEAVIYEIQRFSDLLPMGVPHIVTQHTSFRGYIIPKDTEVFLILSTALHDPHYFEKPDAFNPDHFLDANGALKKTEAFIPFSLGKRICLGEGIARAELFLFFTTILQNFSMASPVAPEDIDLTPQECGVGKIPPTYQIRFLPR

COc1ccc([N+](=O)[O-])cc1N
active: [14] 5.77 µM
not listed: CD38, CD38 (gene 952)
inactive: all other assays above

Cc1cc(C)c(O)c(C)c1
active: [2] 2.97 µM | [5] 0.352 µM
not listed: [10] | [14] | [15] | CD38, CD38 (gene 952)
inactive: all other assays above

OC1CCC(C2CCCCC2)CC1 (configuration not stated)
not listed: [10] | [14] | [15] | CD38, CD38 (gene 952)
inactive: all other assays above

CC(C)(C)CC(C)(C)c1ccc(O)c(-n2nc3ccccc3n2)c1
not listed: [10] | [14] | [15] | CD38, CD38 (gene 952)
inactive: all other assays above

CCCCCCCCCCCCc1ccccc1S(=O)(=O)O
not listed: [10] | [14] | [15] | CD38, CD38 (gene 952)
inactive: all other assays above

CC[C@H](C)[C@@H](C(=O)O)n1sc2ccccc2c1=O
active: [2] 32.2 µM | [5] 20 µM | [6] 26.5 µM
not listed: [10] | [14] | [15] | CD38, CD38 (gene 952)
inactive: all other assays above

CC#C[C@]1(O)CC[C@H]2[C@@H]3CCC4=CC(=O)CCC4=C3[C@@H](c3ccc(N(C)C)cc3)C[C@@]21C
active: [1] 31.5 µM | [3] 12.1 µM | CD38, CD38 (gene 952) 36.6 µM | CD40, CD40 (gene 958) 31.2 µM | CD69, CD69 (gene 969) 31.9 µM | [7] 31.7 µM | [8] 33.4 µM | [9] 35.5 µM | [12] 36.2 µM | [13] 31.7 µM
inactive: [2] | [4] | [5] | [10] | [11]

From PubChem BioAssay (EPA / NIEHS)
